In PubChem BioAssay:
Calls of active or inactive are those of the source. Unless noted, the rule behind the calls is not given here.

Assays:
[1] = test system: Wnt5a (protein binding on small-molecule microarray); test: Wnt5a binders on small-molecule microarray, primary screen, biophysical, 635/667 nm fluorescence (AID 1142); details: 635 nm fluorescence, higher = more signal;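 note: fluorescence read at 667 nm with signal to noise per printed feature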
[2] = cell viability in Huh7 cells, primary screen, cytotoxicity control for HCV replication inhibitor project, CellTiter-Glo luminescence, basal, 48 h (AID 1143); details: Huh7 HCV replicon, higher = more signal, called active from +8 up or from −8 down;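 note: Huh7 hepatoma cells carrying a hepatitis C replication reporter with no stimulus; test concentration not given here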
[3] = P. aeruginosa biofilm formation inhibitors, primary screen, PAO1 strain, BacTiter-Glo luminescence, LB-PBS (AID 1144); details: 12 h, higher = more signal
[4] = CREB reporter modulators without forskolin, primary screen, cell-based, PC12, CRE-LacZ reporter, unstimulated (AID 1145); details: no forskolin, luminescence, 4.5 h, higher = more signal, called active from +8 up or from −8 down
[5] = CREB reporter modulators under forskolin, primary screen, cell-based, PC12, CRE-LacZ reporter, forskolin-stimulated (AID 1146); details: luminescence, 4.5 h, higher = more signal, called active from +8 up or from −8 down;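 note: PC12 cells with 6xCRE LacZ reporter stimulated by forskolin 10 µM; beta-galactosidase reporter signal reflecting CREB driven transcription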
[6] = molecular target: Streptavidin (Streptomyces avidinii) (UniProt P22629); test: streptavidin binders on small-molecule microarray, primary screen, artefact control for SMM compound annotation, biophysical, 635/667 nm fluorescence (AID 1147); details: streptavidin binding, higher = more signal;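 note: signal reflects streptavidin binding to arrayed compounds as a control protein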
Chain of Streptavidin (Streptomyces avidinii) (P22629 whole entry, looked up): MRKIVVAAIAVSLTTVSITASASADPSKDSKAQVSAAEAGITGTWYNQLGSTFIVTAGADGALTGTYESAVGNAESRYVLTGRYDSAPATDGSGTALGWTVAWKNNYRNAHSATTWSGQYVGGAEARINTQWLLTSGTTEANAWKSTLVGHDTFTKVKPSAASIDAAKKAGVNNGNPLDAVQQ

[7] = small-molecule binders of probe aInhba, primary screen, biochemical, small-molecule microarray, 635/667 nm fluorescence (AID 1148); details: higher = more signal;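 note: score merges 667nm spot fluorescence with signal-to-noise for antibody binding to printed compounds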
[8] = molecular target: Torsin-1A (Homo sapiens) (UniProt O14656); test: torsin A binders from cell lysate, primary screen, small-molecule microarray, wild-type, 635/667 nm (AID 1149); details: COS7 hTOR1A-WT lysate, 635 nm fluorescence, higher = more signal
Chain of Torsin-1A (Homo sapiens) (O14656 whole entry, looked up): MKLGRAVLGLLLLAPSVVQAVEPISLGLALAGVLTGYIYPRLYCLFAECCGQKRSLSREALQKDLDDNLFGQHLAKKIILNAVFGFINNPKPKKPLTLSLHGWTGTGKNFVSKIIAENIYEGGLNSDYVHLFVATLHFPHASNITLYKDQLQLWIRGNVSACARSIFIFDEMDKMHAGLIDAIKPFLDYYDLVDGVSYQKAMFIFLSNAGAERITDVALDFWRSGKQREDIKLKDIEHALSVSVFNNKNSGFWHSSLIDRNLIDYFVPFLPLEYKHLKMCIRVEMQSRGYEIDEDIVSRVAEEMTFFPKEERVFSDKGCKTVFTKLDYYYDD

[9] = molecular target: Torsin-1A (Homo sapiens) (UniProt O14656); test: small-molecule binders of mutant TOR1A in lysate, primary screen, cell lysate, small-molecule microarray, COS7 lysate, 635/667 nm fluorescence (AID 1150); details: COS7 hTOR1A mutant lysate, 635 nm fluorescence, higher = more signal;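 note: score pools 667 nm emission and signal to noise measuring lysate protein binding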
[10] = test system: Sonic hedgehog protein (Shh); test: small-molecule binders of Shh protein, primary screen, biochemical, small-molecule microarray, 635/667 nm fluorescence (AID 1151); details: small-molecule microarray binding, 635 nm fluorescence; higher = more signal;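 note: Shh protein binding to compounds spotted on small-molecule microarray slides; score combines spot fluorescence intensity with signal-to-noise across triplicate slides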
[11] = E. coli DRC41 culture turbidity changes, primary screen, E. coli filamentation inducer project, strain DRC41, OD650, 48 h (AID 1152);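 note: E. coli MC1000 strain DRC41 lacking acrAB efflux pump and sulA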; details: E. coli DRC41 (acrAB sulA), higher = more signal, called active from +8 up or from −8 down
[12] = small-molecule binders of probe aLefty1, primary screen, biochemical, small-molecule microarray, 635/667 nm fluorescence (AID 1153); details: higher = more signal;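 note: score merges spot fluorescence with signal-to-noise ratio from the scanned slide images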
[13] = PSAC antagonists in infected red cells, primary screen, cell-based, P. falciparum Indochina, OD700, 1 h (AID 1154); details: P. falciparum Indochina infected RBC osmotic lysis, higher = more signal, called active from +8 up or from −8 down
[14] = PSAC antagonists in infected red cells, primary screen, cell-based, P. falciparum Indochina, OD700, 2 h (AID 1155);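 note: lysis reports solute entry through the parasite surface anion channel PSAC; channel blockers reduce lysis of infected cells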; details: P. falciparum Indochina infected erythrocytes, osmotic lysis OD700; higher = more signal, called active from +8 up or from −8 down
[15] = osmotic lysis modulators in infected erythrocytes, primary screen, PSAC antagonist project, cell-based, P. falciparum Indochina, OD700, 3 h (AID 1156); details: higher = more signal, called active from +8 up or from −8 down
[16] = PSAC antagonists in infected red cells, primary screen, cell-based, P. falciparum Indochina, OD700, 18 h (AID 1157); details: P. falciparum Indochina infected erythrocytes, osmotic lysis OD700, 18 h; higher = more signal, called active from +8 up or from −8 down
[17] = modulators of S6 phosphorylation in cells, primary screen, cell-based, A549, cytoblot, luminescence, serum-stimulated (AID 1158); details: A549 phospho-S6 cytoblot, 5 h, higher = more signal;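 note: serum-stimulated A549 lung adenocarcinoma cells; signal is phosphorylated S6 detected by cytoblot immunostaining with HRP secondary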
[18] = molecular target: NADPH oxidase 2 (Homo sapiens) (UniProt P04839); test: NOX2-dependent H2O2 signal modulators, primary screen, NOX inhibitor project, cell-based, HEK293-NOX2, PMA-stimulated, Amplex Red fluorescence (AID 1159); details: 45 min, higher = more signal, called active from +8 up or from −8 down; note: test concentration not given here
Chain of NADPH oxidase 2 (Homo sapiens) (P04839 whole entry, looked up): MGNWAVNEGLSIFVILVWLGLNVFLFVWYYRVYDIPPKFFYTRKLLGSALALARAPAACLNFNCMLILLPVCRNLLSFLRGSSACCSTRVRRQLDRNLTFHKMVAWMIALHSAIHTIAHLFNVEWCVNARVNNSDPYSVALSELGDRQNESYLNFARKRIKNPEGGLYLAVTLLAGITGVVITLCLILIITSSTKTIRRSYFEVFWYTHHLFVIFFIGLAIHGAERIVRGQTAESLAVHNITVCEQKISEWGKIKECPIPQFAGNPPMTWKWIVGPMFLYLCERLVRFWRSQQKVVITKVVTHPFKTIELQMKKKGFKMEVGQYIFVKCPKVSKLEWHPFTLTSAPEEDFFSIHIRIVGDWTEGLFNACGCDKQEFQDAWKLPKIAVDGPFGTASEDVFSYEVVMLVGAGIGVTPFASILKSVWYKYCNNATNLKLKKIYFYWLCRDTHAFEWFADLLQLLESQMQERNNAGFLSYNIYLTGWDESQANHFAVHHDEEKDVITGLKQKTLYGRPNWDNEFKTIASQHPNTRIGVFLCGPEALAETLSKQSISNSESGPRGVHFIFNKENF

[19] = molecular target: NADPH oxidase 4 (Homo sapiens) (UniProt Q9NPH5); test: NOX4-dependent H2O2 signal modulators, primary screen, NOX inhibitor project, cell-based, HEK293-NOX4, tetracycline-induced, Amplex Red fluorescence (AID 1160); details: 45 min, higher = more signal, called active from +8 up or from −8 down
Chain of NADPH oxidase 4 (Homo sapiens) (Q9NPH5 whole entry, looked up): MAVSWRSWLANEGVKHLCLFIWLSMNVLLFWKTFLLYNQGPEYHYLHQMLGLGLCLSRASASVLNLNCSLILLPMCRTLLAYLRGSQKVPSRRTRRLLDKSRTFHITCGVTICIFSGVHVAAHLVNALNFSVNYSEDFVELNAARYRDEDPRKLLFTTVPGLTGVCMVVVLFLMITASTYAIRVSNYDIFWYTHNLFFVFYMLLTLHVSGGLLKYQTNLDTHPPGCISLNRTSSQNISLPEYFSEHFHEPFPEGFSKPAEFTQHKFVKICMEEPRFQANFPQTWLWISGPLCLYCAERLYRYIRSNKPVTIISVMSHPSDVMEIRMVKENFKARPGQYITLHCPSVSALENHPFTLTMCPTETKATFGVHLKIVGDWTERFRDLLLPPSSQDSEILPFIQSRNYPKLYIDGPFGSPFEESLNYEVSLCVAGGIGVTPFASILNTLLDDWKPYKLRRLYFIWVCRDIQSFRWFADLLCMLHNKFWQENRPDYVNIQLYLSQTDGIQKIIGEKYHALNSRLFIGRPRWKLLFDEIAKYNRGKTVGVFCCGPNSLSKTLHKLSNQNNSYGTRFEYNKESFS

[20] = molecular target: NADPH oxidase 5 (Homo sapiens) (UniProt Q96PH1); test: NOX5-dependent H2O2 signal modulators, primary screen, NOX inhibitor project, cell-based, HEK293-NOX5, Amplex Red fluorescence (AID 1161); details: HEK293-NOX5, ionomycin, 45 min, higher = more signal
Chain of NADPH oxidase 5 (Homo sapiens) (Q96PH1 whole entry, looked up): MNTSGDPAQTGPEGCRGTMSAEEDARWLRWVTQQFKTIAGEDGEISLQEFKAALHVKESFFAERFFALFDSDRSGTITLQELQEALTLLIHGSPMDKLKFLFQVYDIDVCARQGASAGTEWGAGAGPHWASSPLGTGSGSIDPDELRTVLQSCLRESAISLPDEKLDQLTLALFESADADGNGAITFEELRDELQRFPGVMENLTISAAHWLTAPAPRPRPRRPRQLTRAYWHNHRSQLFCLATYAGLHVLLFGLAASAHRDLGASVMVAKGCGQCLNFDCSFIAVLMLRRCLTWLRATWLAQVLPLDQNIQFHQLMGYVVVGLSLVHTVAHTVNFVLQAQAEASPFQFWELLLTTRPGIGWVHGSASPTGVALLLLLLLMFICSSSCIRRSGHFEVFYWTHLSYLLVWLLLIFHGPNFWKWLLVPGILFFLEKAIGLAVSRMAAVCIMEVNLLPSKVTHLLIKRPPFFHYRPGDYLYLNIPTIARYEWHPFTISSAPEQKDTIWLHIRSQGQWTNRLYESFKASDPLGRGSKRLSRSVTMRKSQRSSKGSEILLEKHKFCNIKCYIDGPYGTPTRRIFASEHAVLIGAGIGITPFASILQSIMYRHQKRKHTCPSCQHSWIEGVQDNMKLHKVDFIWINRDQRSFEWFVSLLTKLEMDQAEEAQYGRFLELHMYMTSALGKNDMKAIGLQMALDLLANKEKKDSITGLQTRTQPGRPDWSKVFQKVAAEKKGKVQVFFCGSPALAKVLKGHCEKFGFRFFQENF

SMILES | composite z-score [1] | z-score [2] | z-score [3] | z-score [4] | z-score [5] | composite z-score [6] | composite z-score [7] | composite z-score [8] | composite z-score [9] | composite z-score [10] | z-score [11] | composite z-score [12] | z-score [13] | z-score [14] | z-score [15] | z-score [16] | z-score [17] | z-score [18] | z-score [19] | z-score [20]
CC(C)=CCCC(C)=CC(O)C1C=CC2C(=O)N(c3ccccc3)C(=O)C2N1Nc1ccccc1F (stereo not given) | 0.151 | -2.83 (inactive) | -1.45 (inactive) | -0.0228 (inactive) | 0.358 (inactive) | 1.17 | 0.0047 | -0.216 | -0.0306 | 0.396 | 0.404 (inactive) | -0.233 | 1.7 (inactive) | -0.389 (inactive) | -0.391 (inactive) | -0.789 (inactive) | -0.162 | -0.199 (inactive) | -0.284 (inactive) | 0.83
COc1ccc([Si](C)(C)[C@H]2[C@H](CCO)O[C@@]3(C(=O)N(Cc4ccccc4)c4ccc(N5CCOC5=O)cc43)[C@@H]2C)cc1 | 0.0771 | -4.87 (inactive) | -0.521 (inactive) | 2.11 (inactive) | -0.726 (inactive) | 1 | 0.0756 | -0.112 | -0.12 | 1.16 | -0.261 (inactive) | -0.0025 | 5.86 (inactive) | 1.9 (inactive) | -0.307 (inactive) | 0.913 (inactive) | 0.577 | -1.36 (inactive) | 1.71 (inactive) | 2.27
Cc1c(NC(=O)/C(C#N)=C/c2ccccc2Cl)c(=O)n(-c2ccccc2)n1C | 0.27 | -2.11 (inactive) | -0.543 (inactive) | -0.321 (inactive) | -1.21 (inactive) | 1.73 | -0.0195 | 0.461 | 0.159 | 0.0651 | 1.32 (inactive) | -0.296 | 0.471 (inactive) | -1.52 (inactive) | -0.945 (inactive) | -1.34 (inactive) | 1.22 | -3.65 (inactive) | -0.56 (inactive) | 0.29
CCN(CC)c1ccc(N2CC=CC34O[C@@H]5C=CCCOC(=O)C5[C@H]3C(=O)N(CCO)[C@@H]4C2=O)cc1 (stereo not given in full) | -0.546 | -0.055 (inactive) | -0.167 (inactive) | 0.191 (inactive) | 0.0371 (inactive) | -1.02 | -0.163 | -0.894 | -1.42 | -0.0352 | 0.286 (inactive) | -0.155 | 1.03 (inactive) | 0.537 (inactive) | 0.836 (inactive) | 0.159 (inactive) | -0.616 | 0.697 (inactive) | -0.513 (inactive) | 1.11
CC(=O)N1CC(C(O)C2C=CC3C(=O)NC(=O)C3N2Nc2ccc(Cl)cc2Cl)c2ccccc21 (stereo not given) | -0.0061 | -0.0847 (inactive) | -0.651 (inactive) | 1.21 (inactive) | -0.584 (inactive) | 0.543 | 0.16 | -0.291 | 0.545 | -0.123 | -1.14 (inactive) | 0.176 | 3.47 (inactive) | 1.36 (inactive) | -0.0499 (inactive) | 1.17 (inactive) | -0.746 | -0.849 (inactive) | -4.86 (inactive) | -2.57
CO[C@H]1O[C@H](CO)[C@@H](OC(=O)Nc2cccc(F)c2)[C@H](OC(=O)Nc2ccccc2-c2ccccc2)[C@H]1OC(=O)Nc1ccccc1-c1ccccc1 | 0.828 | -5.99 (inactive) | 0.0177 (inactive) | 0.951 (inactive) | -0.986 (inactive) | 0.379 | 0.208 | 0.937 | 0.663 | 1.23 | -0.732 (inactive) | 0.302 | 4.41 (inactive) | 1.22 (inactive) | -2.85 (inactive) | 0.937 (inactive) | -0.309 | -5.73 (inactive) | -1.02 (inactive) | -1.21
CC(C)[Si]1(C(C)C)OCc2cc(-c3ccc(-c4ccc(Cl)c(Cl)c4)o3)nc(CCc3ccccc3)c21 | 0.0947 | -1.53 (inactive) | -0.612 (inactive) | -0.0247 (inactive) | 1.6 (inactive) | -0.884 | -0.179 | -0.696 | -0.436 | 0.3 | 0.785 (inactive) | -0.239 | 1.58 (inactive) | -0.0088 (inactive) | -0.263 (inactive) | -1.01 (inactive) | 0.353 | 0.69 (inactive) | 0.187 (inactive) | -0.402
CN1C(=O)[C@@H]2[C@@H](CC(COc3ccccc3)=C([C@H](O)CCc3ccccc3)[C@@H]2CO)C1=O | -0.0336 | -1.03 (inactive) | 0.272 (inactive) | 1.67 (inactive) | -1.18 (inactive) | -0.448 | -0.128 | 0.762 | 0.0706 | 0.497 | 2.03 (inactive) | -0.328 | 29.5 (active) | 21.6 (active) | -0.0433 (inactive) | 1.43 (inactive) | 0.867 | -0.561 (inactive) | 0.867 (inactive) | 0.199
CCCCCCCCCCC(O)C1C=CC2C(=O)N(C)C(=O)C2N1Nc1cc(OC)c(OC)c(OC)c1 (stereo not given) | -0.131 | -2.56 (inactive) | 0.443 (inactive) | 0.819 (inactive) | -0.212 (inactive) | 0.133 | 0.0086 | -0.534 | 0.0777 | -1.08 | -1.99 (inactive) | 0.166 | 13.6 (active) | 3.42 (inactive) | 0.214 (inactive) | 2.15 (inactive) | -0.635 | -2.1 (inactive) | -4.98 (inactive) | -0.944
